Experimental data: PubChem BioAssay (Tox21)
Records with an inconclusive call do not appear. Entries that show only a call come without a potency. Calls of active or inactive are those of the source. Unless noted, calls come from the whole dose curve.

Tests used:
[1] = qHTS assay to identify small molecule agonists of the peroxisome proliferator-activated receptor delta (PPARd) signaling pathway - cell viability counter screen (AID 743211; active = well fitted curve in the direction sought with a large enough effect in the repeat runs; an effect the other way counts as inactive or inconclusive; note: nearly all actives have a fitted effect of over 55% in size; note: potency is the fitted concentration of half-maximal effect)
In short: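 qHTS cell viability: PPARd-bla HEK293H; 17 h cpd, 37C; CellTiter-Glo, luminescence at 30 min RT.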

[2] = target: Peroxisome proliferator-activated receptor delta (Homo sapiens) (UniProt Q03181); experiment: qHTS assay to identify small molecule agonists of the peroxisome proliferator-activated receptor delta (PPARd) signaling pathway (AID 743212)
Sequence of Peroxisome proliferator-activated receptor delta (Homo sapiens) (Q03181 whole entry, looked up): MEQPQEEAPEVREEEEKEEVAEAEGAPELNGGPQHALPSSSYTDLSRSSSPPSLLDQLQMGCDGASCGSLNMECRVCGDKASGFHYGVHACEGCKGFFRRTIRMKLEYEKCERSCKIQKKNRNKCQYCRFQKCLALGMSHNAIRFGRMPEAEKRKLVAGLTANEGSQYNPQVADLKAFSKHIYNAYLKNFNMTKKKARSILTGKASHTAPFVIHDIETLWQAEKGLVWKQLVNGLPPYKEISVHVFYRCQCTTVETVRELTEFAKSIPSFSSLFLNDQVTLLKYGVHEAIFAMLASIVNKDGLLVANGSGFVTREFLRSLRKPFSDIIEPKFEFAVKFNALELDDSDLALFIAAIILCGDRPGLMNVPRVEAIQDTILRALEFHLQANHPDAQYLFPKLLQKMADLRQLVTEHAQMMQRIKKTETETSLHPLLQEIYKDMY
In short: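 Read-out: beta-lactamase FRET fluorescence after 2 h room-temperature incubation with LiveBLAzer B/G substrate. Cells were HEK293H carrying a UAS-bla reporter for PPARd, treated at 37 C with DMSO-dissolved compounds.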

[3] = target: Peroxisome proliferator-activated receptor delta (Homo sapiens) (UniProt Q03181); experiment: qHTS assay to identify small molecule antagonists of the peroxisome proliferator-activated receptor delta (PPARd) signaling pathway (AID 743215; active = well fitted inhibition curve with a large enough effect in the signal ratio in the repeat runs, not every such curve was filed as active; the % refers to the signal ratio;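 note: cells stimulated with agonist L165041 at 300 nM final during compound exposure; series mostly up to about 62 µM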)
In short: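 Cells: HEK293H with a UAS-driven beta-lactamase reporter responsive to PPARd. Compounds were co-added with L165041 (300 nM, final) and incubated 17 h at 37 C before a 2 h room-temperature FRET substrate step and fluorescence reading.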

[4] = qHTS assay to identify small molecule agonists of the farnesoid-X-receptor (FXR) signaling pathway - cell viability counter screen (AID 743218; active = well fitted curve in the direction sought with a large enough effect in the repeat runs; an effect the other way counts as inactive or inconclusive; note: nearly all actives have a fitted effect of over 45% in size)
In short: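 Cells were seeded, left 5 h at 37 C and 5% CO2, then dosed with compound in DMSO for 16 h. After the beta-lactamase FRET read, CellTiter-Glo was added and luminescence measured 30 min later.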

[5] = qHTS assay to identify small molecule antagonists of the farnesoid-X-receptor (FXR) signaling pathway - cell viability counter screen (AID 743221; active = well fitted cell-killing curve with a large enough effect in the repeat runs, not every such curve was filed as active; note: nearly all actives have a fitted effect of over 50% in size)
In short: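 After a 5 h settling period, FXR-bla HEK 293T cells receive compound and chenodeoxycholic acid (50 uM final) and incubate 16 h at 37 C; CellTiter-Glo luminescence, read after 30 min at room temperature, reports cell viability.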

[6] = target: Vitamin D3 receptor (Homo sapiens) (UniProt P11473); experiment: qHTS assay to identify small molecule agonists of the vitamin D receptor (VDR) signaling pathway (AID 743222)
Sequence of Vitamin D3 receptor (Homo sapiens) (P11473 whole entry, looked up): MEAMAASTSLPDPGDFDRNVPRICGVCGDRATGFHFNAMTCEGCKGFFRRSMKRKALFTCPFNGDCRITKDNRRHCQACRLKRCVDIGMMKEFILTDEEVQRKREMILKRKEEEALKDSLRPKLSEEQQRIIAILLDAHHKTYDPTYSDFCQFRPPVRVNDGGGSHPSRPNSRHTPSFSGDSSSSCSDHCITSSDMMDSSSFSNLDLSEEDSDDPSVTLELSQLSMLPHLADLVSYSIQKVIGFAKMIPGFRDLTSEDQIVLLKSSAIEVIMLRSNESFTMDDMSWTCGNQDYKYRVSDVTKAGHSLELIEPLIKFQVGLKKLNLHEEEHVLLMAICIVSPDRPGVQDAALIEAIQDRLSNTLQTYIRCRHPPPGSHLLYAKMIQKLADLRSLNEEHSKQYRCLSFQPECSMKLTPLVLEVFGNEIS
In short: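 Cells carrying a VDR-driven beta-lactamase reporter are seeded at 2,000 per well and rested 4 h. Compounds in DMSO are added for 16 h at 37C, and FRET substrate fluorescence is measured after 2 h at room temperature.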

[7] = target: Vitamin D3 receptor (Homo sapiens) (UniProt P11473); experiment: qHTS assay to identify small molecule antagonists of the vitamin D receptor (VDR) signaling pathway (AID 743223; active = well fitted inhibition curve with a large enough effect in the signal ratio in the repeat runs, not every such curve was filed as active; the % refers to the signal ratio)
In short: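 Reporter line VDR-bla; stimulus 1alpha,25-(OH)2 vitamin D3, 3 nM final; compound co-addition, 16 h 37C/5% CO2; LiveBLAzer B/G substrate 2 h RT; fluorescence intensity.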

[8] = qHTS assay to identify small molecule agonists of the vitamin D receptor (VDR) signaling pathway - cell viability counter screen (AID 743224; active = well fitted curve in the direction sought with a large enough effect in the repeat runs; an effect the other way counts as inactive or inconclusive; note: series mostly up to about 63 µM; nearly all actives have a fitted effect of over 50% in size)
In short: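 Cells: VDR-bla, 2,000/well, settled 4 h. Treatment: compounds in DMSO, 16 h, 37C/5% CO2. Readout: CellTiter-Glo luminescence after 30 min RT.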

[9] = qHTS assay to identify small molecule antagonists of the vitamin D receptor (VDR) signaling pathway - cell viability counter screen (AID 743225; active = well fitted curve in the direction sought with a large enough effect in the repeat runs; an effect the other way counts as inactive or inconclusive; note: nearly all actives have a fitted effect of over 50% in size)
In short: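 Parallel cytotoxicity test: VDR-UAS-bla HEK 293T, 3 nM (final) 1-alpha,25-dihydroxyvitamin D3 with test compound, 16 h, 37C. Endpoint is CellTiter-Glo luminescence in the same wells.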

[10] = qHTS assay to identify small molecule agonists of the NFkB signaling pathway (AID 1159509; active = well fitted curve in the direction sought with a large enough effect in the signal ratio in the repeat runs, not every such curve was filed as active; the % refers to the signal ratio; note: series mostly up to about 61 µM)
In short: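 Beta-lactamase reporter assay run in quantitative high-throughput format on an NF-kB-responsive ME-180 line, with 5 hr compound treatment and a FRET-based blue/green fluorescence readout.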

[11] = qHTS assay to identify small molecule agonists of the NFkB signaling pathway - cell viability counter screen (AID 1159515); note: series mostly up to about 61 µM; nearly all actives have a fitted effect of over 55% in size
In short: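 Cells are seeded (2,000 NFkB-bla ME-180 per well), rested overnight, and dosed with DMSO-dissolved compounds for 5 hr at 37 C. Viability is then read by CellTiter-Glo luminescence after 30 min at room temperature.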

[12] = qHTS assay to identify small molecule agonists of the endoplasmic reticulum stress response signaling pathway (AID 1159516; active = well fitted activation curve with a large enough effect in the signal ratio in the repeat runs, not every such curve was filed as active; the % refers to the signal ratio)
In short: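 Cells are seeded at 1,500 per well and incubated overnight. Compounds in DMSO are added for 5 hr at 37 C, then beta-lactamase FRET substrate for 2 hr at room temperature, and fluorescence at 460 and 530 nm is measured.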

[13] = qHTS assay to identify small molecule agonists of the endoplasmic reticulum stress response signaling pathway - cell viability counter screen (AID 1159517);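 note: HeLa cells carrying an ER stress response element beta-lactamase reporter; series mostly up to about 61 µM; nearly all actives have a fitted effect of over 50% in size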
In short: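 Steps: seed 1,500 ESRE-bla HeLa cells per well; incubate overnight at 37 C, 5% CO2; add compounds in DMSO for 5 hr; run FRET substrate 2 hr RT; add CellTiter-Glo, wait 30 min, read luminescence.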

[14] = qHTS assay to identify small molecule antagonists of the retinoid-related orphan receptor gamma (ROR-gamma) signaling pathway - cell viability counter screen (AID 1159520; active = well fitted curve in the direction sought with a large enough effect in the repeat runs; an effect the other way counts as inactive or inconclusive; note: nearly all actives have a fitted effect of over 50% in size)
In short: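 Tet-on ROR gamma CHO cells were given compounds for 2 hr, then doxycycline hyclate at 1 uM final, and incubated 16 hr at 37 C. Viability was measured as ATP content by CellTiter-Glo luminescence.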

[15] = target: Nuclear receptor ROR-gamma (Homo sapiens) (UniProt P51449); experiment: qHTS assay to identify small molecule antagonists of the retinoid-related orphan receptor gamma (ROR-gamma) signaling pathway (AID 1159521; active = well fitted curve in the direction sought with a large enough effect in the repeat runs; an effect the other way counts as inactive or inconclusive; note: nearly all actives have a fitted effect of over 50% in size; note: potency is the fitted concentration of half-maximal effect)
In short: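 Decreased RORE-driven luciferase luminescence indicates antagonism. Tet-on RORγ CHO cells received compound, then 1 uM final doxycycline 2 h later; signal read after 16 h incubation.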

[16] = qHTS assay to identify small molecule agonists of the AP-1 signaling pathway - cell viability counter screen (AID 1159525); note: nearly all actives have a fitted effect of over 55% in size
In short: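 Same-well cytotoxicity counter screen of the Tox21 10K library in ME-180 cells. The readout is ATP-dependent luminescence after 5 h compound treatment. Data are normalised to DMSO and tetra n-octyl ammonium bromide controls.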

[17] = target: Bile acid receptor (Homo sapiens) (UniProt Q96RI1); experiment: qHTS assay to identify small molecule agonists of the farnesoid-X-receptor (FXR) signaling pathway (AID 743220; active = well fitted activation curve with a large enough effect in the signal ratio in the repeat runs, not every such curve was filed as active; the % refers to the signal ratio)
Sequence of Bile acid receptor (Homo sapiens) (Q96RI1 whole entry, looked up): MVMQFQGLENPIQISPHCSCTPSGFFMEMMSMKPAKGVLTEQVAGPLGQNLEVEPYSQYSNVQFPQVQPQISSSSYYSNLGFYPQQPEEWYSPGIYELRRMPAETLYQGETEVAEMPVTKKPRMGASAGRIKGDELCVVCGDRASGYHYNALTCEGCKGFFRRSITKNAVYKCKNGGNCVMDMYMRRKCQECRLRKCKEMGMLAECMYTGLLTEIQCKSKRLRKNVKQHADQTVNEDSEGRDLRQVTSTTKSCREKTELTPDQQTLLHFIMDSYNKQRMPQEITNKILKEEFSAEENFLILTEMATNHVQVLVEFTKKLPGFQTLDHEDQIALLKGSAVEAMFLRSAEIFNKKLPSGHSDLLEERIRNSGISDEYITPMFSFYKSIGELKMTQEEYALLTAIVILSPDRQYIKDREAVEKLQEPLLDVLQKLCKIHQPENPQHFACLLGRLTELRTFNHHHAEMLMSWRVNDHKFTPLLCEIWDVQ
In short: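 FXR-UAS-bla HEK 293T cells carrying a UAS-driven beta-lactamase reporter were plated for 5 h at 37C/5% CO2, then exposed to DMSO-dissolved Tox21 10K compounds for 16 h at 37C. A LiveBLAzer B/G FRET substrate was loaded for 2 h at room temperature before fluorescence reading.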

[18] = qHTS assay to identify small molecule agonists of the AP-1 signaling pathway (AID 1159526)
[19] = qHTS assay to identify small molecule antagonists of the peroxisome proliferator-activated receptor delta (PPARd) signaling pathway - cell viability counter screen (AID 743213; active = well fitted curve in the direction sought with a large enough effect in the repeat runs; an effect the other way counts as inactive or inconclusive; note: nearly all actives have a fitted effect of over 50% in size)
In short: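 HEK293H PPARd UAS-bla cells, 5 h pre-incubation, compound + L165041 300 nM final, 17 h 37 C; B/G FRET substrate 2 h RT; then CellTiter-Glo 30 min RT, luminescence.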

[20] = target: Bile acid receptor (Homo sapiens) (UniProt Q96RI1); experiment: qHTS assay to identify small molecule antagonists of the farnesoid-X-receptor (FXR) signaling pathway (AID 743217; active = well fitted inhibition curve with a large enough effect in the signal ratio in the repeat runs, not every such curve was filed as active; the % refers to the signal ratio)
In short: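 Cells carrying a UAS-driven beta-lactamase reporter (GeneBLAzer FXR-UAS-bla HEK 293T) were plated and rested 5 h at 37 °C. Compounds in DMSO were added alongside chenodeoxycholic acid agonist at 50 uM final and left 16 h at 37 °C before FRET substrate readout.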

Row | Compound | Potency [1] | outcome [2] | outcome [3] | Potency [4] | outcome [5] | outcome [6] | outcome [7] | Potency [8] | outcome [9] | outcome [10] | outcome [11] | outcome [12] | Potency [13] | Potency [14] | Potency [15] | Potency [16] | outcome [17] | outcome [18] | outcome [19] | Potency [20]
1 | CC1COC2(c3ccccc3Cl)c3cc(Cl)ccc3NC(=O)CN12 (stereo not drawn) | inactive | inactive | inactive | inactive | inactive | inactive | inactive | inactive | inactive | inactive | inactive | inactive | inactive | inactive | inactive | inactive | – | – | – | –
2 | O=C1OC(c2ccc(O)c(S(=O)(=O)O)c2)(c2ccc(O)c(S(=O)(=O)O)c2)c2c(Br)c(Br)c(Br)c(Br)c21 | inactive | inactive | inactive | – | inactive | inactive | – | inactive | inactive | inactive | inactive | inactive | inactive | inactive | inactive | inactive | inactive | – | – | –
3 | CCOC(=O)N(C)C(=O)CSP(=S)(OCC)OCC | – | inactive | – | – | inactive | inactive | – | – | – | inactive | inactive | inactive | inactive | inactive | inactive | inactive | inactive | inactive | – | –
4 | CN1CCC(N(Cc2ccccc2)c2ccccc2)CC1 | 26.6 µM (active) | inactive | inactive | – | inactive | inactive | inactive | inactive | inactive | inactive | inactive | inactive | inactive | inactive | inactive | inactive | – | – | – | –
5 | O=C(Cc1ccccc1)OCc1ccccc1 | – | inactive | inactive | inactive | inactive | inactive | inactive | inactive | inactive | inactive | inactive | inactive | inactive | inactive | inactive | inactive | inactive | inactive | inactive | inactive
6 | Nc1cc2c3c(c1)C(c1ccccc1)=N[C@@H](NC(=O)c1cccnc1)C(=O)N3CC2 | – | inactive | inactive | inactive | inactive | inactive | – | inactive | inactive | inactive | inactive | inactive | inactive | inactive | inactive | inactive | – | inactive | inactive | –
7 | CCCCOC(=O)[C@@H](C)Oc1ccc(Oc2ccc(C#N)cc2F)cc1 | inactive | inactive | – | – | inactive | inactive | inactive | – | inactive | inactive | inactive | inactive | inactive | inactive | inactive | inactive | – | – | inactive | –
8 | Nc1cc(Cl)ccc1O | – | inactive | inactive | inactive | inactive | – | inactive | inactive | inactive | inactive | inactive | inactive | inactive | inactive | inactive | inactive | – | – | – | –
9 | O=NN1CCCCC1 | – | inactive | inactive | inactive | inactive | inactive | inactive | inactive | inactive | inactive | inactive | inactive | inactive | inactive | inactive | inactive | – | inactive | – | –
10 | Cc1nnc2n1-c1sc(CCC(=O)N3CCOCC3)cc1C(c1ccccc1Cl)=NC2 | – | inactive | – | inactive | inactive | – | – | – | inactive | inactive | inactive | inactive | inactive | inactive | inactive | inactive | – | inactive | inactive | inactive
11 | CC1=C(C(=O)Nc2ccccc2)S(=O)(=O)CCO1 | 54.9 µM (active) | – | – | – | – | – | – | – | – | inactive | inactive | inactive | inactive | inactive | 27.3 µM (active) | – | – | inactive | – | –
12 | CNCC(=O)c1ccc(O)c(O)c1 | inactive | – | – | inactive | inactive | inactive | – | inactive | inactive | inactive | inactive | inactive | inactive | inactive | – | inactive | – | inactive | – | –
13 | Cc1cc(C)c(C(=O)P(=O)(C(=O)c2c(C)cc(C)cc2C)c2ccccc2)c(C)c1 | inactive | inactive | inactive | – | inactive | – | inactive | – | inactive | inactive | inactive | inactive | inactive | inactive | – | inactive | inactive | inactive | – | inactive
14 | O=[N+]([O-])c1cccc(O)c1 | inactive | inactive | inactive | inactive | inactive | inactive | inactive | inactive | inactive | inactive | inactive | inactive | inactive | inactive | inactive | – | inactive | inactive | inactive | inactive
15 | Cc1cnc[nH]1 | inactive | inactive | inactive | inactive | inactive | inactive | – | – | inactive | inactive | inactive | inactive | inactive | inactive | – | inactive | inactive | inactive | inactive | inactive
16 | CCN(CC)CCOC(=O)C(C)(c1ccccc1)c1ccccc1 | inactive | inactive | inactive | inactive | inactive | – | – | inactive | inactive | inactive | inactive | inactive | inactive | inactive | – | inactive | – | inactive | inactive | –
17 | ClCC(Cl)(Cl)Cl | inactive | inactive | inactive | – | inactive | inactive | inactive | – | inactive | inactive | inactive | inactive | inactive | inactive | – | inactive | inactive | inactive | inactive | inactive
18 | O=C(O)c1cccc(Cl)c1 | – | inactive | inactive | inactive | inactive | inactive | inactive | inactive | inactive | inactive | inactive | inactive | inactive | inactive | – | inactive | inactive | inactive | inactive | inactive
